An excerpt weighted towards active compounds, which were near 18% of everything screened.
TDP1 cell CPT: growth inhibition of DT40 Tdp1-/-;hTDP1 cells with camptothecin (screen for TDP1 inhibitors); AID 686979; actives 12% (n = 420,000); Potency, µM (highest dose often 46.2 µM), for inactives: at the top dose activity change, negative = growth inhibition, most hits filed as inhibitors; chicken DT40 Tdp1-/-;hTDP1 cells + 20 nM CPT, ATP luminescence, 48 h; also: potency is read from the fitted curve at half-maximal effect; nearly all actives have a fitted effect of over 55% in size
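Cell growth measured by CellTiter-Glo luminescence after a minimum 48 h, 37 C compound exposure with 20 nM CPT in Tdp1-knockout DT40 cells stably expressing hTDP1, seeded 400/well; qHTS titration format.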
TDP1 inh: TDP1 (human) enzyme inhibition; Potency, µM (highest dose often 130 µM), for the others: top-dose activity change, negative = inhibition, actives largely listed as inhibitors; recombinant TDP1, AlphaScreen DNA substrate cleavage; actives 0.28% (n = 350,000); Q9NUW8; AID 485290; also: potency is read from the fitted curve at half-maximal effect; nearly all actives have a fitted effect of over 40% in size
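Enzyme-compound mixtures sat 15 min at room temperature, followed by a 5 min reaction with 15 nM final substrate and 10 min with AlphaScreen beads. Recombinant human Tdp1 was used at 1 nM final.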
IL1B secr inh: blocks inflammasome-driven IL-1 beta release | actives 4.7% (n = 360,000) | AID 743279 | activity change, % at 57.5 µM | THP-1 LPS/ATP IL-1B secretion, AlphaLISA, 16 h; active compounds read low; in the data active = activity change below about -50%; inconclusive = mostly about -30% to -49%
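Secreted IL-1B measured by AlphaLISA bead assay after 16 h compound exposure of THP-1 cells; compounds (final up to 57.5 uM) added 1 h before LPS (250 ng/mL) and ATP (1.25 mM) stimulation; lower signal means less secretion.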
CtBP-E1A inh: CtBP/E1A binding inhibition; AlphaScreen GST-E1A/His-CtBP binding, 1536-well; active compounds read low; activity change, % (no concentration beside the values); actives 0.49% (n = 340,000); AID 651724; in the data active = activity change below about -65%; inconclusive = mostly about -30% to -63%
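GST-E1A and His-tagged CtBP (125 nM each as 5X stock) were preincubated with pin-transferred compound for 2 h at 37 °C in the dark, then glutathione donor and nickel acceptor beads were added for 1 h before AlphaScreen reading.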
Six1-Eya2 inh: Six1/Eya2 interaction inhibition; Q15475+O00167; AlphaScreen GST-Six1/His-Eya2 binding, biochemical; active compounds read low; activity change, % (concentration not given with the values); actives 0.56% (n = 360,000); AID 651725; in the data active = activity change below about -65%; inconclusive = mostly about -30% to -63%
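GST-Six1 + His-Eya2 (5X stock: 250/500 nM); Tris pH 8.0, 300 mM NaCl, 0.05% BSA, 0.02% Tween 20; GSH donor/Ni acceptor beads; 1 h 37 °C dark; AlphaScreen readout.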
DT40 TDP1 no CPT: qHTS for Inhibitors of human tyrosyl-DNA phosphodiesterase 1 (TDP1): qHTS in cells in absence of CPT; DT40 Tdp1-/- hTDP1 cells, no CPT, ATP luminescence, 48 h; AID 686978, 2013; Potency, µM (highest dose often 46.2 µM), for inactives: at the highest dose activity change, negative = growth inhibition, most hits filed as inhibitors; actives 15% (n = 420,000); also: potency is read from the fitted curve at half-maximal effect; nearly all actives have a fitted effect of over 55% in size
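Growth kinetics read by CellTiter-Glo luminescence after ≥48 hr at 37 °C. Cells: DT40 Tdp1-/- stably carrying human TDP1, 400 per well, compound exposure in the absence of CPT (DMSO vehicle).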
* hit, by the source's call; ? = inconclusive; . = no result shown; [ ] = remark or other dose. Unless noted, calls follow the shape of the dose curve; as a rule, active = well fitted curve in the direction sought with a large enough effect; inconclusive = small, poorly fitted or top-dose-only effect, or another doubt; inactive = no such curve, though single readings can be large; an effect the other way counts as inactive or inconclusive. % is scaled to controls: 0 for no effect and ±100 for the full control effect.

SMILES | TDP1 cell CPT | TDP1 inh | IL1B secr inh | CtBP-E1A inh | Six1-Eya2 inh | DT40 TDP1 no CPT
O=C1C(=NO)CCc2ccccc21 | 21µM* | . | -78* | 6 | -11 | 21µM*
COc1ccc(NC(=O)C2=CC(c3ccc4c(c3)OCO4)=NS(=O)(=O)N2C)cc1OC | ? | 6% | . | . | . | ?
COC(=O)c1ccc(NC2(C#N)C(=O)Nc3ccccc32)cc1 (centres undefined) | ? | 5% | 7 | -2 | -4 | 23µM*
CCCCC/C=C\C\C=C/C=C/C=C/[C@@H](SC[C@H](N)C(=O)NCC(=O)O)[C@@H](O)CCCC(=O)O | -4%[0.628 µM] | 4% | . | . | . | 2%[0.628 µM]
CC(CC(=O)Nc1ccc(C(N)=O)cc1)c1ccccc1 (centres undefined) | -29% | 2% | 0 | -6 | 9 | -21%
CCOCCCNC(=O)CN1C(=O)/C(=C/c2ccccc2)Sc2ccccc21 | ? | 0% | ? | 15 | 3 | ?
COc1ccc(Cl)cc1-c1cc(C(=O)N[C@H](C)c2ccccc2)[nH]n1 | 2.6µM* | . | -22 | -4 | -4 | 3.7µM*
C#CCn1c(=NC(=O)c2cccs2)sc2cccc(OCC)c21 | -25% | 7% | 43 | 6 | -5 | 21µM*
CCCCN1CC(COCc2ccccc2)Oc2cccc(OCc3ccc(OC)cc3)c2S1(=O)=O (centres undefined) | 5.8µM* | . | 15 | 0 | 4 | 4.1µM*
CC1CC(=O)Nc2ccccc2N1S(=O)(=O)c1cccc(F)c1 (centres undefined) | ? | -1% | 14 | 1 | 8 | -7%
CC(C)(C)NC(=O)c1ccc2c(c1)CCO2 | -7% | 3% | 4 | . | 3 | -14%
CN(Cc1cccc(Cl)c1Cl)CC(O)COc1ccccc1 (centres undefined) | ? | . | -13 | . | 9 | ?
O=C(c1cccs1)N1C[C@H](n2cc(-c3ccc(F)cc3)nn2)[C@@H](O)C[C@@H]1c1ccc(Cl)cc1 | ? | . | ? | 1 | 6 | ?
COc1ccc(CNC(=S)N2CCN(S(=O)(=O)c3cccc(F)c3)CC2)cc1 | 3% | -2% | -12 | -12 | -1 | -13%
O=C(Nc1ccc(F)c(Cl)c1)c1cc(-c2ccco2)on1 | -1% | 7% | -4 | -3 | 3 | ?
Cc1ccc(C(=O)NNC(=O)c2ccccc2O)cc1S(=O)(=O)N1CCCCC1 | 16µM* | 0% | 38 | -15 | -28 | ?
COC(=O)Cn1c(=O)c2c(nc(Br)n2Cc2ccccc2Cl)n(C)c1=O | ? | 1% | 6 | 2 | -1 | ?
CN1/C(=C\C(=O)C[n+]2cccc(C(N)=O)c2)C(C)(C)c2ccccc21 | 13% | 5% | 12 | -5 | -3 | -15%
O=c1[nH]c(=O)n(Cc2ccco2)c2c1C(C(F)(F)F)(C(F)(F)F)N=C(CCc1ccccc1)N2 | 18µM* | 3% | ? | -1 | -2 | ?
CC12CCC(=O)N1C(C(=O)Nc1nc3ccc(S(C)(=O)=O)cc3s1)CS2 (centres undefined) | -1% | 1% | -1 | 4 | 12 | 21%
CN(C)C(=S)NC(=O)C12CC3(C)CC(C)(CC(C)(C3)C1)C2 | -12% | 6% | 22 | 6 | -3 | 1.3µM*
O=C(c1c(F)c(F)c(F)c(F)c1F)N1CCN(Cc2ccc3c(c2)OCO3)CC1 | -46% | . | ? | 8 | -3 | -23%
O=C(NCc1ccco1)c1ccc2c(c1)N(Cc1ccc(Cl)cc1)CCS2 | ? | 6% | -60* | -12 | -6 | ?
N#CC1(NC(=O)Cn2cc(C(F)(F)F)ccc2=O)CCCC1 | -6% | 0% | -3 | -1 | -3 | -1%
COc1ccc(C(=O)N=C2SC3CS(=O)(=O)CC3N2c2ccc(C(C)=O)cc2)cc1 (centres undefined) | 6% | -10% | -9 | 4 | -4 | 19%
COC(=O)/C=C1\SC(=Nc2ccccc2)NC1=O | -16% | 1% | -65* | 1 | 1 | -5%
